The record followed here is PubChem BioAssay (NCI).

Test systems include HCT-15 colon; HT29 colon; SNB-75 CNS; SNB-19 CNS; U251 CNS; PC-3 prostate; SK-MEL-5 melanoma; UACC-62 melanoma; LOX IMVI melanoma; SK-MEL-28 melanoma.
Holding throughout (test): NCI-60 one-dose screen, 48 h (100 = growth as untreated, 0 = no growth, -100 = all killed)
Settings in all cases: 10 µM unless noted

Compounds without any hit were thinned out: in the full panel of roughly 83,000, 20% have a hit.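 The endpoint reported here, percent growth, reads 100 for growth as untreated, 0 for no net growth and -100 for all cells dead.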 Values without a mark were called inactive. The source made the active and inactive calls. The calls were made as follows: active = growth percent below 10; inactive = the rest.

`NS(=O)(=O)c1ccc(CCNC(=O)/C=C/c2ccc(Cl)cc2)cc1`: the growth in the assay with HCT-15 colon was 98.5%; with HT29 colon, 95.7%; with SNB-75 CNS, 85.2%; with SNB-19 CNS it was 99%; with U251 CNS, 97.8%; with PC-3 prostate, 87.1%. In addition, the growth was 105% with SK-MEL-5 melanoma, 104% in the assay with UACC-62 melanoma, 99.1% in the assay with LOX IMVI melanoma and 104% in the assay on SK-MEL-28 melanoma.
In the case of `CN1CCN(CCOc2ccc(-c3cnc4c(-c5ccccc5F)cnn4c3)cc2)CC1`, the growth in the assay with HCT-15 colon was 3.14% (active); with HT29 colon it was -38% (active); in the assay on SNB-75 CNS, 120%; with SNB-19 CNS it was 69.1%; in the assay with U251 CNS, 2.35% (active); in the assay on PC-3 prostate, 32.4%. Besides, the growth is 35% with SK-MEL-5 melanoma, -10.7% (active) in the assay on UACC-62 melanoma and 59.5% in the assay with SK-MEL-28 melanoma.
On to `COc1cc2[nH]c(C(=O)c3cc(OC)c(OC)c(OC)c3)c(N)c2cc1C#CCO`, for which the growth in the assay with HCT-15 colon is 19.6%; in the assay on HT29 colon, 1.02% (active); with SNB-75 CNS it was 8.88% (active); with SNB-19 CNS, 26.3%; in the assay with U251 CNS, 22.8%; in the assay with PC-3 prostate, 10.6%. For the same compound, the growth in the assay on SK-MEL-5 melanoma is -0.319% (active); in the assay with UACC-62 melanoma it was 31.2%; in the assay on LOX IMVI melanoma, 39.4%; in the assay on SK-MEL-28 melanoma, 14.3%.
With `Nc1c2c(nc3ccc(Cl)cc13)CC(c1ccccc1)CC2=O` (centres undefined), the growth in the assay with HCT-15 colon was 16.7%; in the assay with HT29 colon it was 13.1%; in the assay on SNB-75 CNS, 23.4%; with SNB-19 CNS it was 37%; in the assay with U251 CNS it was 40.9%; with PC-3 prostate, 54.8%. Also, the growth was 30.6% in the assay on SK-MEL-5 melanoma, 23.7% with UACC-62 melanoma and 51.5% in the assay on SK-MEL-28 melanoma.
`COc1cc(/C=N/NC(=S)NNC(=S)NC2CCCCC2)cc(OC)c1OC`: the growth with HCT-15 colon was 91.9%; with HT29 colon, 108%; in the assay on SNB-75 CNS it was 91.5%; in the assay on SNB-19 CNS it was 98.3%; in the assay on U251 CNS it was 100%; in the assay on PC-3 prostate, 81.3%. Moreover, the growth in the assay with SK-MEL-5 melanoma is 92.5%; with UACC-62 melanoma, 85.8%; with SK-MEL-28 melanoma, 99%.
For the compound `Nc1nc(N)c2nc3c(nc2n1)CCCCCCCCCC3`, the growth in the assay with HCT-15 colon was 33.6%; in the assay on HT29 colon, 35.6%; in the assay on SNB-75 CNS it was 79.2%; in the assay on SNB-19 CNS it was 50.8%; in the assay with U251 CNS, 34.9%; in the assay on PC-3 prostate it was 39.2%. The growth in the assay on SK-MEL-5 melanoma is 35%; in the assay on UACC-62 melanoma, 43.9%; in the assay with LOX IMVI melanoma, 30.8%; in the assay on SK-MEL-28 melanoma, 90.4%.
With `COC(=O)[C@@H]1[C@H]2C[C@H]3c4[nH]c5cc(OC)ccc5c4CCN3C[C@@H]2C[C@H](OC(=O)/C=C/c2ccnc(OC)c2)[C@H]1OC`, the growth in the assay on HCT-15 colon is 71.1%; in the assay with HT29 colon, 75.6%; in the assay with SNB-75 CNS it was 53.5%; with SNB-19 CNS, 86.7%; in the assay on U251 CNS, 78%; with PC-3 prostate it was 76%. Further, the growth was 94.8% in the assay on SK-MEL-5 melanoma, 86.7% in the assay on UACC-62 melanoma, 86.5% in the assay on LOX IMVI melanoma and 99.2% with SK-MEL-28 melanoma.
For the compound `Cc1nnc2nc(N)[nH]n2c1=O`, the growth in the assay with HCT-15 colon is 99.4%; with HT29 colon, 104%; in the assay on SNB-75 CNS, 93.7%; with SNB-19 CNS, 117%; with U251 CNS, 99%; in the assay on PC-3 prostate, 98%. Besides, the growth in the assay on SK-MEL-5 melanoma is 106%; in the assay with UACC-62 melanoma it was 115%; in the assay with LOX IMVI melanoma it was 94.7%; in the assay with SK-MEL-28 melanoma it was 109%.
Take `Cc1cc(Nc2ccc(F)cc2)nc(N2CCN(c3ccnc4cc(Cl)ccc34)CC2)n1`: the growth in the assay on HCT-15 colon was 9.8% (active); in the assay on HT29 colon it was 1.42% (active); in the assay with SNB-75 CNS it was 14.6%; with SNB-19 CNS it was 43.9%; in the assay on U251 CNS, 26.4%; in the assay with PC-3 prostate, 11.1%. The growth in the assay on SK-MEL-5 melanoma was 14.1%; in the assay on UACC-62 melanoma it was 21.5%; in the assay with LOX IMVI melanoma, 13.1%; in the assay with SK-MEL-28 melanoma, 16.7%.
Consider `COc1ccc(C(=O)c2cc(OC)c(OC)c(OC)c2)cc1/C=C/C(=O)c1cc(OC)c(OC)c(OC)c1`, for which the growth was 64.7% in the assay on HCT-15 colon; 82.7% in the assay with HT29 colon; 65.4% in the assay on SNB-75 CNS; 92.7% in the assay on SNB-19 CNS; 86.4% in the assay on U251 CNS; 86.5% in the assay on PC-3 prostate. Besides, the growth is 86.6% in the assay on SK-MEL-5 melanoma, 70.6% in the assay with UACC-62 melanoma, 79% in the assay with LOX IMVI melanoma and 91.3% in the assay on SK-MEL-28 melanoma.
As for `Cc1nn2c(-c3nc4cc(Cl)c(Cl)cc4[nH]3)c(-c3ccc(F)cc3)nc2s1`, the growth with HCT-15 colon was 76.8%; in the assay with HT29 colon, 20%; with SNB-75 CNS, -43.7% (active); in the assay on SNB-19 CNS it was 25.7%; in the assay on U251 CNS, 10.6%; in the assay with PC-3 prostate it was 24.6%. For the same compound, the growth in the assay with SK-MEL-5 melanoma was 31.9%; with UACC-62 melanoma, 15.9%; in the assay on LOX IMVI melanoma, 19.5%; with SK-MEL-28 melanoma, 22.9%.
As for `COc1ccc2c(c1)c(-c1nc(-c3c[nH]c4ncccc34)cs1)cn2C`, the growth in the assay with HCT-15 colon is 51.6%; in the assay on HT29 colon it was 55.6%; with SNB-75 CNS it was 76.1%; with SNB-19 CNS, 92.7%; with U251 CNS, 75.3%; with PC-3 prostate it was 61.1%. In addition, the values for the growth in the assay on SK-MEL-5 melanoma, in the assay on UACC-62 melanoma and in the assay with SK-MEL-28 melanoma were 79.4%, 67.6% and 87.9%, respectively.
For `Cc1cc2nc3c4cc(Cl)ccc4n(CCN(C)C)c3nc2cc1C`, the growth in the assay with HCT-15 colon was -25.1% (active); in the assay on HT29 colon, 1% (active); in the assay with SNB-75 CNS, 26.3%; with SNB-19 CNS, 15.4%; in the assay on U251 CNS, 12.3%; in the assay with PC-3 prostate, 27.2%. The growth in the assay with SK-MEL-5 melanoma was 41%; with UACC-62 melanoma, -70.7% (active); with SK-MEL-28 melanoma, -59.3% (active).
In the case of `Cc1ccc(-c2nc([P+](c3ccccc3)(c3ccccc3)c3ccccc3)c(N3C[C@H]4C[C@H](C3)c3cccc(=O)n3C4)o2)cc1`, the growth in the assay with HCT-15 colon was 86.8%; in the assay with HT29 colon, 92.3%; in the assay on SNB-75 CNS, 74.6%; in the assay with SNB-19 CNS, 64.1%; in the assay on U251 CNS, 58.8%; in the assay on PC-3 prostate it was 82.7%. For the same compound, the growth is 68% in the assay with SK-MEL-5 melanoma, 54.5% with UACC-62 melanoma and 62% in the assay on SK-MEL-28 melanoma.
